Measured values from PubChem BioAssay AID1053118 (Broad Institute, 2014).
Results with a measured potency or affinity are listed apart. Active and inactive are the calls of the source.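 Rule for the calls: active = fitted half-maximal concentration for ATP signal loss at most twice the top valid dose; inconclusive = flat curve between -70 and -30%, or an invalid fit; inactive = flat within ±30%, wrong direction, or potency past limit.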

Experiment: viability loss in HepG2 hepatoma cells – cell-based, cherry-picks, set 5, cytotoxicity control, dose response (AID 1053118);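 note: 0% = neutral control wells and -100% = mitoxantrone positive control wells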
Settings: ATP luminescence, 72 h; series mostly up to 26 µM; activity change, negative = cytotoxicity: at the top concentration

| Structure (SMILES) | activity change, negative = cytotoxicity |
| --- | --- |
| C[C@H](CO)N1C[C@H](C)[C@@H](CN(C)C(=O)c2cccc(F)c2)Oc2ncc(-c3ccccc3)cc2C1=O | -14.7% (inactive) |
| CC(C)NC(=O)N(C)C[C@H]1Oc2ccc(NC(=O)CCN3CCOCC3)cc2C(=O)N([C@H](C)CO)C[C@@H]1C | -12.2% (inactive) |
| C[C@@H]1CN([C@H](C)CO)C(=O)c2cc(NC(=O)C3CCCCC3)ccc2O[C@H]1CN(C)Cc1ccc(-c2ccccc2)cc1 | -4.55% (inactive) |
| C[C@@H](O)C#Cc1ccc2c(c1)O[C@@H](CN(C)C)[C@@H](C)CN([C@@H](C)CO)S2(=O)=O | -17.3% (inactive) |
| Cc1ccc(Nc2nnc(SCc3ccccc3)s2)cc1 | 9.81% (inactive) |
| CN(C)C(=O)c1ccc(-c2ccc3c(c2)[C@@H]2[C@@H](CCN2C(=O)c2ccc(F)cc2)[C@@H](CO)N3C)cc1 | -20.1% (inactive) |
| N#Cc1ccc(-c2ccc3c(c2)[C@@H]2[C@@H](CCN2S(=O)(=O)c2ccccc2F)[C@H](CO)N3)cc1 | 1.1% (inactive) |
| N#C[C@H]1[C@H](c2ccccc2C2=CCCCC2)[C@H](CO)N1S(=O)(=O)c1ccccc1 | -13.5% (inactive) |
| COC(=O)C[C@@H]1CC[C@H]2[C@@H](COc3ccc(NC(=O)Cc4cccs4)cc3C(=O)N2C)O1 | -10.2% [at 23.5 µM] (inactive) |
| CCOc1cccc(C(=O)Nc2ccc(N(CC)CC)cc2)c1 | -13.8% (inactive) |
| Cc1cc(C)n2ncc(C(=O)NCc3ccc(Cl)cc3)c2n1 | -17.4% (inactive) |
| C[C@@H]1CN([C@@H](C)CO)C(=O)c2cc(NC(=O)CCCN(C)C)ccc2O[C@@H]1CN(C)Cc1ccc(-c2ccccc2)cc1 | -16.2% [at 23.5 µM] (inactive) |
| C[C@H](CO)N1C[C@H](C)[C@@H](CN(C)Cc2ccc(-c3ccccc3)cc2)Oc2ccc(NC(=O)C3CCCCC3)cc2C1=O | -13.4% (inactive) |
| CC(C)C(=O)Nc1ccc2c(c1)C(=O)N(C)[C@@H]1CC[C@H](CC(=O)O)O[C@@H]1CO2 | 0.011% [at 23.5 µM] (inactive) |
| Cc1cccc(N2CCN(S(=O)(=O)c3cn(C)cn3)CC2)c1C | 27.8% (inactive) |
| C[C@H](O)C#Cc1ccc2c(c1)O[C@H](CN(C)C)[C@H](C)CN([C@H](C)CO)S2(=O)=O | 0.849% (inactive) |
| CC1(C)Cc2c(C#N)c(SCC(=O)c3ccccc3)nc(N3CCOCC3)c2CS1 | 1.34% (inactive) |
| CCc1ccc(NC(=O)CSc2nnc(-c3ccco3)o2)cc1 | 13.7% (inactive) |

| Structure (SMILES) | activity change, negative = cytotoxicity |
| --- | --- |
| COC(=O)C[C@@H]1CC[C@@H]2[C@@H](COc3ccc(NC(=O)Cc4cccs4)cc3C(=O)N2C)O1 | 5.87% (inactive) |
| C[C@@H]1CN([C@@H](C)CO)C(=O)c2cc(-c3ccccc3)cnc2O[C@H]1CN(C)C(=O)c1cccc(F)c1 | -6.33% (inactive) |
| COCC(=O)Nc1ccc2c(c1)C(=O)N(C)[C@H]1CC[C@H](CC(=O)NCc3ccccc3Cl)O[C@@H]1CO2 | -9.97% [at 23.5 µM] (inactive) |
| O=C(Nc1ccccc1F)N1C[C@@H]2[C@H](c3ccccc31)[C@@H](CO)N2C(=O)C1CC1 | -14.9% (inactive) |
| CN(C)C(=O)c1ccc(-c2ccc3c(c2)[C@H]2[C@H](CCN2C(=O)c2ccc(F)cc2)[C@@H](CO)N3C)cc1 | -48.7% [at 23.5 µM] (inactive) |
| Cc1cccc(NC(=O)c2ccc(C3SCC(=O)N3CCc3ccccc3)cc2)c1 (stereo not given) | -23.6% (inactive) |
| Cc1cc(C)c(S(=O)(=O)Nn2cnnc2)c(C)c1 | -9.49% (inactive) |
| COc1cccc(CNC(=O)CCc2nnc3ccc(NCCCN4CCCC4=O)nn23)c1 | -20.6% (inactive) |
| N#C[C@@H]1[C@@H](c2ccccc2C2=CCCCC2)[C@@H](CO)N1S(=O)(=O)c1ccccc1 | -16.8% [at 23.5 µM] (inactive) |
| O=S(=O)(c1ccccc1F)N1CC[C@@H]2[C@H](CO)Nc3ccc(-c4cccc(F)c4)cc3[C@@H]21 | -3.15% (inactive) |
| COc1cccc(-c2ccc3c(c2)[C@@H]2[C@@H](CCN2S(=O)(=O)c2cccc(OC)c2)[C@H](CO)N3)c1 | -18.7% (inactive) |
| C[C@H]1CN([C@@H](C)CO)C(=O)c2cc(NC(=O)C3CCCCC3)ccc2O[C@H]1CN(C)Cc1ccc(-c2ccccc2)cc1 | -19.6% (inactive) |
| CCCCOc1ccc(C(C)NC(=O)C2CCCN(S(=O)(=O)CCC)C2)cc1 (stereo not given) | -28.5% (inactive) |
| C[C@H]1CN([C@@H](C)CO)C(=O)c2cc(-c3ccccc3)cnc2O[C@H]1CN(C)C(=O)c1cccc(F)c1 | -13.2% (inactive) |
| CS(=O)(=O)N1CCN(c2ccc(NC(=O)c3ccc([N+](=O)[O-])o3)cc2)CC1 | -28.3% (inactive) |
| COc1ccc(-c2oc3ncnc(NCCCN4CCOCC4)c3c2-c2ccc(OC)cc2)cc1 | 19.9% (inactive) |
| COCC(=O)Nc1ccc2c(c1)C(=O)N(C)[C@H]1CC[C@H](CC(=O)NCc3ccccc3Cl)O[C@H]1CO2 | -9.22% (inactive) |
